# Columns and labels:
# [1] = molecular target: Tumor necrosis factor receptor superfamily member 10B (Homo sapiens) (UniProt O14763); test: caspase-8 TRAIL sensitization, hit retest, confirmation, cell-based, NB7+caspase-8, with/without TRAIL, luminescence panel (AID 651596); details: NB7 neuroblastoma + caspase-8, TRAIL sensitization, luminescence viability, with TRAIL, mean of runs, at 10 µM, stronger effect = higher value
# [2] = as above; details: NB7 neuroblastoma + caspase-8, without TRAIL, luminescence viability, without TRAIL, mean of runs, at 10 µM
# Tumor necrosis factor receptor superfamily member 10B (Homo sapiens), sequence (O14763 whole entry, looked up): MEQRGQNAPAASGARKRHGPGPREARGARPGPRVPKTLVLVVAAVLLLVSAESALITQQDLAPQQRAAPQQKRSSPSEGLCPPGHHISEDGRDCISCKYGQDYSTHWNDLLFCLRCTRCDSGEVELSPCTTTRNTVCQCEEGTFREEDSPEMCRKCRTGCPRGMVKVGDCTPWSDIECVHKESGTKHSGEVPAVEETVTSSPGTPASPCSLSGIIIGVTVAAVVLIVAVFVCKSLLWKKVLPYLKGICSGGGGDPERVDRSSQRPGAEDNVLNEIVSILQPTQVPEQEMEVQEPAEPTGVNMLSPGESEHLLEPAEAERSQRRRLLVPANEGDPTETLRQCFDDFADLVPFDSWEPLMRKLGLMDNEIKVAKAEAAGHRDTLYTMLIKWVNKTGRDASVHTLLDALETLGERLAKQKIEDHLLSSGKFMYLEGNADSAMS
Compound,activity [1],activity [2]
COc1ccc(/C=N/Nc2cc(C)nc3ccc(Br)cc23)cc1,61%,78%
COc1ccc(-c2nnc(NC(=O)c3ccco3)s2)cc1,55.4%,60.6%
CC(C)(C)NC(=O)C(c1ccncc1)n1c(-c2ccc(C(F)(F)F)cc2)nc2ccccc21 (centres undefined),74.4%,85.8%
Nc1nc(Nc2ccccc2)nc2ccccc12,69.2%,61.3%
O=C(Nc1ccc2nc3n(c(=O)c2c1)CCCCC3)c1c(F)ccc([N+](=O)[O-])c1F,72.9%,52.3%
CCC(C)c1ccc(NC(=O)c2ccco2)cc1 (centres undefined),81.5%,82.8%
Clc1ccc(-c2nc(-c3ccccn3)no2)cc1Cl,77.5%,74.5%
CC1(C)N=C(N)N=C(N)N1c1ccccc1,83.4%,87.2%
COc1ccc(C(C(=O)NC2CCCCC2)N(C(=O)CCl)c2ccc(C)cc2)cc1 (centres undefined),99.5%,99.3%
Cc1ccc(C(=O)OCn2ncc(Cl)c(Cl)c2=O)cc1,100%,100%
CC(C)(C)OC[C@H](NC(=O)c1[nH]cnc1C(=O)Nc1ccccc1F)C(=O)OC(C)(C)C,55.4%,59.2%
CCN(Cc1ccccc1)S(=O)(=O)c1ccc(C(=O)N(CCCN(C)C)c2nc3cc(C)cc(C)c3s2)cc1,23.3%,-11.7%
c1ccc(-c2cn3c4c(sc3n2)CCCC4)cc1,94%,94%
O=C(CCl)Nc1c(C(=O)Nc2ccc3c(c2)OCCO3)oc2ccccc12,93.3%,90.3%
O=C(CCl)Nc1ccccc1Sc1ccccc1,83.2%,87.8%
CC(=O)c1ccc(N2CCN(c3ccc4cc(S(=O)(=O)N5CCC(C)CC5)ccc4n3)CC2)cc1,56.4%,19.2%
CC(=O)Nc1sc(C)c(C)c1C(=O)OCC(=O)N(CC(C)C)c1c(N)n(Cc2ccccc2)c(=O)[nH]c1=O,97.5%,98.9%
COc1cccc(NC(=O)Nc2nc(-c3ccc(OC)c(OC)c3)cs2)c1,98.5%,99.2%
COc1ccc(C2NN=C(c3ccc(C)cc3)S2)cc1 (centres undefined),51.8%,42.1%
CCCC(=O)Nc1ccc(C(=O)N/N=C/c2ccc[nH]2)cc1,98.5%,97.8%
CCC(C)c1ccc(NC(=O)c2cccs2)cc1 (centres undefined),72.8%,68.1%
COc1ccc(-c2sc3ccccc3c2-c2ccc(OCCN(C)C)cc2)cc1,52.4%,73.6%
CN(C)c1ccc(C=Nc2ccccc2C(N)=O)cc1,85.3%,86.5%
NC(=O)c1ccccc1N/C=C/C(=O)c1ccc(F)cc1,78.8%,73%
O=C(NCCO)c1ccc2c3n(nc2c1)-c1ccccc1CO3,78.9%,78.8%
Cc1cc(C)c2c(N)c(C(=O)Nc3nccs3)sc2n1,89.5%,87.2%

Compound,activity [1],activity [2]
O=C(Nc1ccc(Cl)cc1)/C(=C/c1cccc(O)c1)c1nc2ccccc2s1,95.7%,98.1%
CCc1nc(N2CCN(C(=O)CCl)CC2)c2c3c(sc2n1)CC(C)CC3 (centres undefined),99.3%,91.5%
Cc1nc2c(-c3ccc(F)cc3)cnn2c(N)c1-c1ccc(F)cc1,66.2%,57%
c1c2c(cc3sc(N4CCOCC4)nc13)OCCO2,66.8%,75%
Cc1ccc(/C=N/Nc2ccc3ccccc3n2)o1,55.2%,45.1%
CC1(C)N=C(N)N=C(N)N1CCCCc1ccccc1,63.6%,68.3%
Cc1cc(-c2csc3nc[nH]c(=S)c23)cc(C)c1C,79.3%,74.9%
O=C(/C=C\Nc1ccccn1)c1ccc(Cl)cc1,77.2%,63.3%
O=C(Cn1c2ccccc2c(=O)c2ccccc21)N/N=C/c1cc([N+](=O)[O-])ccc1N1CCCCCC1,49.8%,48%
Cn1sc(NC(=O)c2ccc(Cl)cc2)nc1=O,68.4%,67%
COc1ccc(C)c2sc(N(CCCN(C)C)C(=O)c3ccc(S(=O)(=O)N4CCc5ccccc5C4)cc3)nc12,95.1%,99.4%
CCOc1ccc2nc(NC(=O)c3ccc(C)o3)sc2c1,61.1%,52.9%
COc1ccc(C(=O)Nc2ccccc2C(=O)N/N=C/c2ccccn2)cc1OC,80.7%,59.5%
COc1ccc(C(=O)Nc2ccc3ncccc3c2)cc1,87.7%,85.3%
O=C(N/N=C/C=C/c1ccccc1)c1cc2c(ccc3ccccc32)o1,62.1%,56.4%
CCOc1ccc(C(=O)Nc2nnc(SCC(=O)NCC3CCCO3)s2)cc1 (centres undefined),96.1%,96.3%
O=C(Nc1nc2cc3c(cc2s1)OCO3)c1ccco1,79.5%,93.1%
O=C(Cn1ncc(Cl)c(Cl)c1=O)Nc1ccc2c(c1)OCO2,99.5%,99.5%
Cc1ccc(-c2nc(-c3ccncc3)no2)c(Cl)c1,63%,57.1%
COc1ccc(/C=C\c2nc(=O)c3ccccc3o2)cc1,72%,69.6%
O=C(N/N=C/C(Cl)=C/c1ccccc1)c1ccccn1,61.2%,42.8%
CN1CCc2c(sc(NC(=O)c3ccc([N+](=O)[O-])o3)c2C(N)=O)C1,9.5%,95.3%
CC(C)c1ccc(/C=N/NC(=O)c2c(Cl)cnn2C)cc1,80.1%,71.3%
Cn1c(N/N=C/c2cc3ccccc3nc2Cl)nc2ccccc21,92.3%,94%
COc1ccc(-c2nn(-c3ccccc3)cc2/C=N/NC(=O)c2ccc(Br)o2)cc1,79.5%,32.3%
CC(C)(C)OC(=O)NCCCC[C@H](NC(=O)c1nc[nH]c1C(=O)NC(c1ccccc1)c1ccccc1)C(=O)OC(C)(C)C,67%,23.8%

Compound,activity [1],activity [2]
C/C(=N\NC(=O)COc1ccc(C(C)(C)C)cc1)c1ccc(-n2ccnc2)cc1,63.5%,49.1%
CCN(CC)S(=O)(=O)c1cc(NC(=O)Cn2ncc(Cl)c(Cl)c2=O)ccc1C,99.5%,99.6%
Cc1cc(Br)ccc1OCCCCNCCO,28.1%,41.9%
Cc1nc2sc(-c3ccccc3)cc2c(=O)[nH]1,74.1%,73.8%
O=[N+]([O-])c1cc(S(=O)(=O)C(F)(F)F)ccc1Sc1nc2ccccc2[nH]1,33.1%,94.2%
O=C(c1cc(-c2ccc3c(c2)OCO3)on1)N1CCCCC1,53.4%,48.9%
Cc1ccsc1/C=N/NC(=O)c1ccc2c(c1)OCCO2,75.9%,68.2%
CCc1cc2c(COC(=O)CCNS(=O)(=O)c3cccc(C(F)(F)F)c3)cc(=O)oc2cc1O,23.9%,3.52%
CCc1ccc(/C=N/NC(=O)c2ccccn2)cc1,83.9%,73%
Cc1nc(N)nc(N)c1-c1ccc([N+](=O)[O-])cc1,71.8%,81.2%
Cc1cc(C)cc(NS(=O)(=O)c2ccc3[nH]cc(C(=O)NCc4ccco4)c(=O)c3c2)c1,80%,85.3%
Cc1cc(=O)[nH]c2nnc(-c3ccc(Cl)cc3)n12,82.2%,78.6%
C=C1C(=O)C23CCC4C(C)(C(=O)OC)CCCC4(C)C2CCC1(O)C3 (centres undefined),95.6%,98.7%
Clc1ccc(-n2ncc3c(N4CCCCCC4)ncnc32)cc1,78%,74.8%
CCOc1ccc2nc(N3C(=O)CNC3=S)sc2c1,65.2%,60.6%
COc1ccc(-c2cc(CNc3nc(NC(C)C)nc4cc(-c5ccccc5)sc34)on2)cc1,91.6%,92.4%
Cc1cc(NC(=O)c2ccc(C(C)(C)C)cc2)no1,77.8%,79.9%
O=C(Nc1ccc2c(c1)OCCO2)c1ccc(Cl)cc1,66.3%,69.5%
CCCCC[C@@H](C)N1C[C@H](COCc2ccccc2)Oc2cc(N3CC[C@H](N(C)C)C3)ccc2S1(=O)=O,12%,45.6%
CCc1ccc2nc(N(CCCN(C)C)C(=O)c3ccc(S(=O)(=O)N4CCCc5ccccc54)cc3)sc2c1,38.9%,63.9%
Cc1nc(SCC(=O)Nc2nccs2)c(C#N)c(C)c1C,90.8%,92.1%
COc1cccc(N=c2oc3ccc(OC)cc3cc2-c2nc3ccccc3[nH]2)c1,12.8%,18.1%
CC(C)Nc1ccc(-n2nc3ccccc3[n+]2[O-])cc1,62.5%,61%
Cc1cccc(NC(=O)c2onc3c2CCCC3)n1,85.6%,89.4%
C/C(=N\NC(=O)c1ccncc1)c1cccc(NC(=O)c2ccc(C(C)(C)C)cc2)c1,85.5%,81.6%

# Source: PubChem BioAssay
